The values that follow come from the supplement of paper PMC12669032.

Values without a mark were called inactive.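 Rule for the calls: active = AUC reduced over 20% with Padj below 0.05 in at least 2 of 3 replicates; inactive = otherwise.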

The test concerns Parabacteroides merdae. As to the kind of experiment: growth AUC relative to DMSO control (median of replicates) (fraction); higher = more growth (less inhibition), active = hit call of the paper. The conditions noted are these: 20 µM; 24 h. A digest of the protocol:
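Each value is the median of three biological replicates, grown on separate days, of a gut bacterial monoculture incubated anaerobically at 37 °C in mGAM with 20 µM compound (1% DMSO). Cultures started at OD600 0.05 and were read at OD600 hourly for 24 h, with the minimum OD set to 0. Area under the growth curve was normalised to the plate median of solvent-only wells, or to row and column medians on the industrial chemical plate.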
With `Nc1cccc(O)c1`, the “growth AUC” value was 1.

As for `CCc1cccc(C)c1NC(C)C(=O)O` (racemic), the “growth AUC” value was 1.

In the case of `CCc1ccc(C(c2ccc(CC)cc2)C(Cl)Cl)cc1`, the “growth AUC” value is 0.882.

Consider `CC(C)N(C(=O)CS(=O)CC(=O)O)c1ccc(F)cc1` (centres undefined), for which the “growth AUC” value is 0.977.

Turning to `O=[N+]([O-])c1ccc(Oc2c(Cl)cc(Cl)cc2Cl)cc1`, the “growth AUC” value was 0.899.

In the case of `CCOC(=O)c1nc(C(Cl)(Cl)Cl)n(-c2ccc(Cl)cc2Cl)n1`, the “growth AUC” value was 0.965.

Consider `Cc1ccc2c(c1)[C@H](Nc1nc(N)nc(C(C)F)n1)[C@@H](C)C2` (some centres undefined), for which the “growth AUC” value is 0.972.

With `CCCCCCCC(=O)Oc1c(Br)cc(C#N)cc1Br`, the “growth AUC” value is 0.922.

Regarding `CCNc1nc(N)[nH]c(=O)n1`, the “growth AUC” value is 0.995.

For `CN(C)C(=O)Nc1cc(C(C)(C)C)on1`, the “growth AUC” value was 1.

With `O=C(NC(=O)c1c(F)cccc1F)Nc1cc(C(F)(F)F)cc(C(F)(F)F)c1Cl`, the “growth AUC” value is 0.951.

Take `COC(=O)CSc1cc(N=c2sc(=O)n3n2CCCC3)c(F)cc1Cl`: the “growth AUC” value was 0.967.

With `CCN(Cc1c(F)cccc1Cl)c1c([N+](=O)[O-])cc(C(F)(F)F)cc1[N+](=O)[O-]`, the “growth AUC” value was 0.903.

As to `CCNC(=O)[C@@H](C)OC(=O)Nc1ccccc1`, the “growth AUC” value is 1.04.

Turning to `CON=C(Cc1cccnc1)c1ccc(Cl)cc1Cl`, the “growth AUC” value is 1.01.

As to `COC(=O)Nc1ccc(Cl)c(Cl)c1`, the “growth AUC” value is 0.956.

Consider `CC[N+](CC)(CC(=O)Nc1c(C)cccc1C)Cc1ccccc1.O=C([O-])c1ccccc1`, for which the “growth AUC” value is 1.05.

Regarding `CC(C)(C)[C@@H](O)[C@@H](Cc1ccc(Cl)cc1)n1cncn1` (mixture of isomers), the “growth AUC” value was 0.911.

In the case of `COCC(=O)N(c1c(C)cccc1C)C(C)C(=O)O` (centres undefined), the “growth AUC” value was 1.05.

Regarding `COC(=O)c1ccccc1S(=O)(=O)NC(=O)n1nc(OCC(C)O)n(C)c1=O` (centres undefined), the “growth AUC” value was 0.996.

As for `CCOC(=O)Cc1[nH]nc2ccc(Cl)cc12`, the “growth AUC” value is 1.03.

As to `CCCCCCCC/C=C\CCCCCCCC(N)=O`, the “growth AUC” value is 0.955.

With `COC1CCC2(CC1)NC(=O)C(c1cc(C)ccc1C)=C2OC1OC(CO)C(O)C(O)C1O` (centres undefined), the “growth AUC” value is 1.05.

For `COC(=O)c1ccc(C(F)(F)F)nc1S(=O)(=O)[N-]C(=O)Nc1nc(OC)cc(OC)n1.[Na+]`, the “growth AUC” value was 0.974.

For the molecule `COC1CCC2(CC1)NC(=O)C(c1cc(C)ccc1C)=C2O` (centres undefined), the “growth AUC” value was 1.08.

Consider `O=C(Nc1ccc(O)cc1-c1ccc(Cl)cc1)c1cccnc1Cl`, for which the “growth AUC” value was 0.994.

For `Cc1nn(C)c(F)c1C(=O)Nc1ccccc1C(C)CC(C)C` (centres undefined), the “growth AUC” value is 0.946.

Consider `O=C(NCc1ncc(C(F)(F)F)cc1Cl)c1c(Cl)cccc1Cl`, for which the “growth AUC” value is 0.979.

Consider `CC1COc2ccccc2N1C(=O)C(Cl)Cl` (centres undefined), for which the “growth AUC” value is 0.95.

`CCc1cccc(C)c1NC(=O)C(=O)O`: the “growth AUC” value is 1.03.

For `Cc1[nH]oc(=O)c1N=Nc1ccccc1Cl`, the “growth AUC” value was 0.949.

As for `COc1ccccc1C(=O)NS(=O)(=O)c1ccc(C(=O)NC2CC2)cc1`, the “growth AUC” value is 1.01.

Take `O=C(O)c1ccc(Cl)cc1Cl`: the “growth AUC” value is 0.989.

As for `CCCCCCCC/C=C\CCCCCCCCCCCCC`, the “growth AUC” value is 0.991.

On to `COC(=O)COc1ccc(Cl)cc1C`, for which the “growth AUC” value is 1.03.

As for `CC(C)OC(=O)N[C@H](C(=O)N[C@H](C)c1nc2ccc(F)cc2s1)C(C)C`, the “growth AUC” value was 1.

Regarding `CCNc1nc(N)nc(Cl)n1`, the “growth AUC” value is 1.02.

Consider `Cc1nn(C)c(OCC(=O)c2ccccc2)c1C(=O)c1ccc(Cl)cc1Cl`, for which the “growth AUC” value is 0.926.

Take `Cc1cc(C)c(C2=C(O)C3(CCCC3)OC2=O)c(C)c1`: the “growth AUC” value is 1.
